SMILES strings stand for the structures. Calls of active or inactive are those of the source. Unless noted, the rule behind the calls is not given here.

Test [1] in a line: HepG2 liver cancer cell viability effects, profiling panel, resazurin fluorescence, 24 h, PK04 Diversity Set (AID 1172). Note: test concentration not given here. The conditions noted are these: higher = more signal. For orientation: Alamar Blue is a resazurin reagent that responds to reducing activity.
The nature of test [2]: basal S. cerevisiae growth modulation, no modifier, primary screen, OD600, strain BY4716, 24 h, basal condition (AID 1173). The conditions noted are these: OD600, 24 h, higher = more signal, called active from +8 up or from −8 down.
Test [3] is described as follows: MM1S myeloma cell viability, profiling panel, resazurin fluorescence, basal, 24 h, PK04 Diversity Set (AID 1174).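 Note: MM1S multiple myeloma cell line; test concentration not given here.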 The conditions noted are these: higher = more signal, called active from +8 up or from −8 down.
Test [4] has as its target Dihydroorotate dehydrogenase (quinone), mitochondrial (Plasmodium falciparum (isolate 3D7)) (UniProt Q08210). The test can be described thus: PfDHODH enzyme inhibitors, primary screen, biochemical, C-terminal His tag, absorbance 600 nm (AID 1175).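 Note: recombinant parasite enzyme with a five histidine tag at its C terminus; test concentration not given here.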 As to conditions: DCIP absorbance 600 nm, higher = more signal, called active from +8 up or from −8 down.
Test [5] can be described thus: P. aeruginosa biofilm formation inhibitors, primary screen, strain PAO1, LB-PBS medium, absorbance 600 nm (AID 1176). Note: test concentration not given here. As to conditions: P. aeruginosa PAO1 growth/biofilm, A600, 12 h; higher = more signal.
Test [6] in a line: S. cerevisiae RM11-1a growth modifiers, primary screen, strain RM11-1a, OD600, basal, 24 h (AID 1177).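 Note: cultures grown under basal conditions with no added stressor; test concentration not given here.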 As to conditions: OD600, 24 h, higher = more signal, called active from +8 up or from −8 down.
A short description of test [7]: E. coli acrAB mutant growth effects, primary screen, E. coli filamentation inducers, strain DRC39, OD650, 24 h (AID 1178).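 Note: growth measured as culture turbidity by optical density at 650 nm; test concentration not given here.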 The conditions noted are these: higher = more signal, called active from +8 up or from −8 down.
A short description of test [8]: E. coli acrAB mutant growth effects, primary screen, E. coli filamentation inducers, strain DRC39, OD650, 48 h (AID 1179).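 Note: screen aims at cell division blockers that make cells filament.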 As to conditions: E. coli DRC39 delta-acrAB growth, higher = more signal, called active from +8 up or from −8 down.
Test [9] is described as follows: RPMI8226 myeloma cell viability, profiling panel, resazurin fluorescence, basal, 24 h, PK04 Diversity Set (AID 1180).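 Note: RPMI8826 multiple myeloma cell line at 5000 cells per well; test concentration not given here.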 The conditions noted are these: higher = more signal.
Test [10] concerns the target E3 ubiquitin-protein ligase XIAP (Homo sapiens) (UniProt P98170). Kind of test: XIAP binders, primary screen, biophysical, small-molecule microarray, fluorescence 635 nm (AID 1181).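 Note: score merges 667 nm emission and signal to noise over triplicate slides.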 The conditions noted are these: small-molecule microarray binding, higher = more signal.

Sequence of Dihydroorotate dehydrogenase (quinone), mitochondrial (Plasmodium falciparum (isolate 3D7)) (Q08210 whole entry, looked up): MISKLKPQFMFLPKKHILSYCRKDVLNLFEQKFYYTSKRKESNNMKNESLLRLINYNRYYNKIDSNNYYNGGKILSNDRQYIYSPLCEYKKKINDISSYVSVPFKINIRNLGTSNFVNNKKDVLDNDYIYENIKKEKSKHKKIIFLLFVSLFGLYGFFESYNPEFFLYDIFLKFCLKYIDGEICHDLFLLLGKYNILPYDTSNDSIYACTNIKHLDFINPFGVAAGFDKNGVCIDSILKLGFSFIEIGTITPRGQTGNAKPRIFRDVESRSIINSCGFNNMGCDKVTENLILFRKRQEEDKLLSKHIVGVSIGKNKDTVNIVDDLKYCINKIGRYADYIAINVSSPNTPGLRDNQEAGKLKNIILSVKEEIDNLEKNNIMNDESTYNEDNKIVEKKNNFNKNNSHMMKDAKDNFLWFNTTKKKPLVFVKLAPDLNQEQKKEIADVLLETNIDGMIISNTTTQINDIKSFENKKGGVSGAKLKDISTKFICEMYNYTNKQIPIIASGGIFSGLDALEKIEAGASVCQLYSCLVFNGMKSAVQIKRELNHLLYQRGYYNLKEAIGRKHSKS
Sequence of E3 ubiquitin-protein ligase XIAP (Homo sapiens) (P98170 whole entry, looked up): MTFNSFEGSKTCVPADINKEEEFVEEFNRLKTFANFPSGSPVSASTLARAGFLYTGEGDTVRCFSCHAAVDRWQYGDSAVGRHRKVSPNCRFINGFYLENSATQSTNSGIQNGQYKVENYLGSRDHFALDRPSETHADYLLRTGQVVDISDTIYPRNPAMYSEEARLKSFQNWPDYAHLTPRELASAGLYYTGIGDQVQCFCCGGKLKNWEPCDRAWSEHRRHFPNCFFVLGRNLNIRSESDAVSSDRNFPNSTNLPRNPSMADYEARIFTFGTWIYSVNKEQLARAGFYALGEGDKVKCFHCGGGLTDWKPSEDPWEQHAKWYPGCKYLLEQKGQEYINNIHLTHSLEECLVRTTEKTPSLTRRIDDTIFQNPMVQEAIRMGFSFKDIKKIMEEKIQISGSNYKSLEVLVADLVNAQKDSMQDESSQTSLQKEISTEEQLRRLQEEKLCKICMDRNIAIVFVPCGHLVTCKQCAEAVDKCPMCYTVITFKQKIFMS

For `CC(CCN1CCc2nc(-c3ccccc3)c(-c3ccccc3)cc2C1)=NOC[C@@H](O)[C@H]1O[C@@H]2OC(C)(C)O[C@@H]2[C@H]1O`, the z-score is -0.31 in test [1]; -3.84 (inactive) in test [2]; -1.06 (inactive) in [3]; 0.359 (inactive) in test [5]; -0.187 (inactive) in test [6]; 1.39 (inactive) in test [7]. The z-score in test [8] was 0.431 (inactive); in test [9], -0.776. For the same molecule, the results for the composite z-score in test [4] and in test [10] were -0.897 (inactive) and 0.145, respectively.
For the molecule `CCOC(=O)[C@H](Cc1ccccc1)NC(=O)CCC1CC(OC(=O)NCc2cccc3ccccc23)CC2(CCCC(COC(=O)NCc3cccc(C(F)(F)F)c3)O2)O1` (stereo not given in full), the z-score in test [1] is -0.256; in test [2], -0.168 (inactive); in test [3], 0.415 (inactive); in test [5], 0.675 (inactive); in [6], 0.473 (inactive); in [7] it was 0.213 (inactive). Further, the figures for the z-score in test [8] and in [9] were -0.215 (inactive) and -0.573, respectively. Further, the composite z-score in test [4] is -0.873 (inactive); in [10], 0.158.
`COC(=O)[C@H]1O[C@@H](c2c(OC)c(OC)c(C)c(OC)c2OC)[C@H](C)[C@@H](O)[C@H]1C`: the z-score is -0.617 in test [1]; -0.615 (inactive) in test [2]; -1.76 (inactive) in test [3]; 0.417 (inactive) in test [5]; 0.275 (inactive) in test [6]; 0.968 (inactive) in test [7]. Further, the results for the z-score in test [8] and in test [9] were 0.926 (inactive) and -0.456, respectively. Besides, the composite z-score in [4] is -0.0757 (inactive); in test [10] it was -0.13.
`C=COC[C@@H]1CN2[C@@H](CC[C@@H](C)[C@@H]2c2ccc(Br)cc2)C(=O)O1`: the z-score was -0.32 in [1]; -4.37 (inactive) in [2]; -0.345 (inactive) in [3]; -1.01 (inactive) in [5]; -0.889 (inactive) in test [6]; -1.03 (inactive) in test [7]. Further, the z-score in test [8] was -1.65 (inactive); in [9] it was 0.169. Moreover, the composite z-score in [4] is -3.12 (inactive); in test [10], -0.0669.
In the case of `CO[C@@H]1COC(=O)[C@@H](C)NC(=O)CC=C[C@@H](C)[C@H](NS(=O)(=O)c2ccc(C)cc2)COC(=O)[C@H](C)NC(=O)CC=C[C@H]1C`, the z-score was 0.63 in [1]; -0.673 (inactive) in test [2]; 0.416 (inactive) in test [3]; -0.212 (inactive) in test [5]; -0.489 (inactive) in [6]; 1.39 (inactive) in test [7]. Moreover, the z-score in [8] is 0.428 (inactive); in [9], 1.08. Moreover, the composite z-score was 0.0059 (inactive) in [4] and -0.202 in test [10].
Take `CON=C[C@@H](C)[C@H](OCc1ccccc1)C(C)C`: the z-score was -0.304 in test [1]; -0.639 (inactive) in test [2]; 0.548 (inactive) in [3]; 0.298 (inactive) in [5]; -0.919 (inactive) in test [6]; -1.29 (inactive) in test [7]. The figures for the z-score in test [8] and in test [9] were -2.73 (inactive) and -0.32, respectively. Besides, the composite z-score in [4] was -2.72 (inactive); in test [10] it was -0.409.
Consider `CCOC(=O)[C@H](Cc1ccccc1)NC(=O)CCC1CC(OC(=O)NCc2cccc3ccccc23)CC2(CCCC(COC(=O)NCCC(C)C)O2)O1` (stereo not given in full), for which the z-score in test [1] was 1.15; in test [2] it was -1.07 (inactive); in test [3], 1.3 (inactive); in [5], 0.238 (inactive); in test [6], -0.886 (inactive); in [7], -0.427 (inactive). Besides, the values for the z-score in test [8] and in [9] were 0.319 (inactive) and 1.82, respectively. Moreover, the results for the composite z-score in test [4] and in test [10] were -0.619 (inactive) and 0.0867, respectively.
For `CC(C)(C)N1C(=O)[C@H]2[C@H]3[C@H](O)[C@H](O)CC(=O)[C@H]3CC[C@H]2C1=O`, the z-score in test [1] was -0.915; in [2], -0.573 (inactive); in [3], 0.319 (inactive); in [5], -0.908 (inactive); in [6] it was 0.143 (inactive); in test [7], -0.403 (inactive). For the same molecule, the values for the z-score in test [8] and in test [9] were -0.738 (inactive) and -0.383, respectively. Besides, the composite z-score was 0.236 (inactive) in [4] and -0.0378 in test [10].
For `CC(C)CON=C1C[C@@H](O)[C@@H](O)[C@@H]2[C@@H]3C(=O)N(C4CCCCC4)C(=O)[C@@H]3CC[C@H]12`, the z-score in test [1] was -0.451; in [2], -0.197 (inactive); in test [3], -0.143 (inactive); in test [5], -0.118 (inactive); in test [6], -0.207 (inactive); in [7] it was -0.651 (inactive). Besides, the z-score in test [8] is 0.272 (inactive); in [9], -0.365. The composite z-score in test [4] was 0.603 (inactive); in [10], 0.224.
Consider `COC(=O)CC=C[C@@H](C)[C@@H](C=NO[C@@H]1O[C@H](COC(C)=O)[C@@H](OC(C)=O)[C@H](OC(C)=O)[C@H]1OC(C)=O)NS(=O)(=O)c1ccc(C)cc1`, for which the z-score in test [1] is 0.22; in [2] it was 0.653 (inactive); in [3], -1.04 (inactive); in test [5] it was 0.298 (inactive); in test [6], -0.186 (inactive); in test [7] it was -1.8 (inactive). In addition, the results for the z-score in test [8] and in [9] were -0.57 (inactive) and -0.437, respectively. In addition, the composite z-score in [4] is -0.069 (inactive); in test [10] it was -0.177.
For `COC(=O)NCC=Cc1nc(CCCO)co1`, the z-score is -0.0091 in test [1]; 0.41 (inactive) in test [2]; -0.295 (inactive) in [3]; -0.245 (inactive) in [5]; 0.414 (inactive) in test [6]; 0.107 (inactive) in test [7]. Besides, the z-score is 0.438 (inactive) in [8] and -0.626 in [9]. For the same molecule, the composite z-score is -0.706 (inactive) in test [4] and -0.117 in test [10].
For the molecule `CO[C@H]1COC(=O)CCC[C@@H](C)[C@H](OC)COC(=O)[C@@H](C)NC(=O)CC=C[C@@H]1C`, the z-score in test [1] is 0.0039; in [2], 0.315 (inactive); in test [3], 0.77 (inactive); in [5] it was -1.46 (inactive); in test [6] it was -1.07 (inactive); in test [7] it was -1 (inactive). The z-score is -0.345 (inactive) in test [8] and 0.0228 in test [9]. Further, the composite z-score in test [4] is -2.33 (inactive); in test [10] it was -0.138.
